# Source: PubChem BioAssay
# Results filed as inconclusive are left out. Calls of active or inactive are those of the source.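 Rule for the calls, unless noted: active = normalized viability below 100% at a tested concentration; inactive = the rest.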
# Assays:
# [1] = viability loss in pontine glioma line – cell-based, SU-DIPG-XIII, MIPE5.0, CellTiter-Glo, qHTS, dose response (AID 1347064; cut-off not given, nearly all actives have AC50 up to about 23 µM;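 for AC50: cells exposed to compound for 48 hours before the viability read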); conditions: CellTiter-Glo ATP luminescence
# [2] = JHH-DIPG-1 glioma cell viability, MIPE5.0 library, CellTiter-Glo luminescence, qHTS (AID 1347067; cut-off not given, nearly all actives have AC50 up to about 26 µM;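 note: cells exposed to compound for 48 hours before readout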); conditions: JHH-DIPG-1 glioma viability, CellTiter-Glo ATP luminescence
# [3] = growth inhibition of DIPG cells – cell-based, MIPE5.0 library, qHTS (AID 1347068; cut-off not given, nearly all actives have IC50 up to about 30 µM); conditions: SU-DIPG-XXV viability
# [4] = viability loss in pontine glioma line – cell-based, SU-DIPG-XXV, MIPE5.0, CellTiter-Glo, qHTS, dose response (AID 1347065; cut-off not given, nearly all actives have AC50 up to about 26 µM;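 note: cells exposed to compound for 48 hours before ATP readout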); conditions: CellTiter-Glo ATP luminescence
# [5] = growth inhibition of DIPG cells – cell-based, MIPE4.0 library, CellTiter-Glo luminescence, qHTS (AID 1347066; cut-off not given, nearly all actives have AC50 up to about 30 µM;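 note: cells exposed to compound for 48 hours before readout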); conditions: SU-DIPG-VI viability, CellTiter-Glo ATP luminescence
# [6] = compounds altering HSF1 focus formation in cells – imaging, Selleck Cancer Library (AID 1347162; in the data active = plate-normalised HSF1 focus index below about 0.46); conditions: human cells, HSF1 nuclear foci imaging, at 10 µM; SSMD: measured here: HSF1 foci SSMD mean; cell count: measured here: cell number; plate-normalised HSF1 focus index: stronger effect = lower value
# [7] = viability loss with induced miR-34 in A549 – imaging, A549 dox-inducible miR-34, nuclei and caspase counts, primary screen (AID 1347080;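 active = compounds whose cell count with miR-34 switched on is under 0.7 times the count with it off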); conditions: A549 miR-34 inducible, Hoechst nuclei count, 48 h
# [8] = MELAS cybrid and Rieske KO viability enhancers – cell-based, MELAS cybrids, Rieske KO mouse fibroblasts, CellTiter-Glo, primary screen (AID 1508586;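 active = mean z-score across replicates of 1.96 or higher in either the MELAS or the Rieske mutant cell line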;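 note: z relative to plate mean and SD of compound and empty wells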); conditions: low glucose
# [9] = drug combination growth inhibition, ovarian cancer – cell-based, oncology-focused library, rucaparib conditional, profiling panel (AID 1508598); conditions: patient-derived ovarian cancer cells, CellTiter-Glo viability, 144 h, stronger effect = lower value
structure (smiles),measurement,setting,value
C[C@H](Nc1ncnc2nc[nH]c12)c1cc2ccc(F)cc2nc1-c1ccccn1,outcome,[1],inactive
same,outcome,[2],inactive
same,outcome,[3],inactive
Nc1ncnc2c1c(COc1cccc(Cl)c1)nn2C1CCOCC1,outcome,[1],inactive
same,outcome,[3],inactive
NC(=O)c1cnc2[nH]ccc2c1NC1C2CC3C[C@H]1CC(O)(C3)C2 (stereo not given in full),AC50,[4],9.34 µM (active)
C=CC(=O)Nc1ccc(F)c(-c2ncnc3[nH]cc(C(=O)OCC)c23)c1,AC50,[4],18.6 µM (active)
same,AC50,[2],18.6 µM (active)
Cc1cc(/C=c2/sc3nc4ccccc4n3c2=O)c(C)n1-c1ccccc1,AC50,[4],20.9 µM (active)
same,outcome,[5],inactive
same,outcome,[2],inactive
same,outcome,[3],inactive
same,SSMD,[6],3.08
same,cell count,[6],7030
same,plate-normalised HSF1 focus index,[6],1.18 (inactive)
Cc1nn(C)c2c1C(c1ccc(C(F)(F)F)cc1)C(C#N)=C(N)O2 (stereo not given),outcome,[1],inactive
same,outcome,[3],inactive
CCc1cc(Nc2nccc(-c3c(-c4ccc(OC)c(C(=O)Nc5c(F)cccc5F)c4)nc4ccccn34)n2)c(OC)cc1N1CCC(N2CCN(S(C)(=O)=O)CC2)CC1,AC50,[1],5.25 µM (active)
same,outcome,[3],inactive
same,fold change,"[7]; stronger effect = lower value, cell number ratio, induced over uninduced",0.946 (inactive)
same,fold change,[7]; measured here: relative caspase fold change +Dox/-Dox,1.23
same,cell count,"[7]; measured here: total cells with miR-34 induction, stronger effect = lower value",6190
same,cell count,[7]; measured here: total cells without miR-34 induction,6540
same,SSMD,[6],2.41
same,cell count,[6],6760
same,plate-normalised HSF1 focus index,[6],1.12 (inactive)
same,z-score,"[8]; MELAS cybrid survival, CellTiter-Glo 48 h, stronger effect = higher value",0.319 (inactive)
same,z-score,"[8]; Rieske KO mouse fibroblast survival, CellTiter-Glo 72 h",0.793
same,viability,"[9]; at 0.000305 µM, OCI-C5x cells, with rucaparib 10 µM, 100% = cells with rucaparib alone",118% (inactive)
same,viability,"[9]; at 0.000305 µM, OCI-C5x cells, without rucaparib",127% (inactive)
same,viability,"[9]; at 0.000305 µM, OCI-P5x cells, with rucaparib 20 µM, 100% = cells with rucaparib alone",97.3% (active)
same,viability,"[9]; at 0.000305 µM, OCI-P5x cells, without rucaparib",105% (inactive)
same,viability,"[9]; at 0.00122 µM, OCI-C5x cells, with rucaparib 10 µM, 100% = cells with rucaparib alone",112% (inactive)
same,viability,"[9]; at 0.00122 µM, OCI-C5x cells, without rucaparib",120% (inactive)
same,viability,"[9]; at 0.00122 µM, OCI-P5x cells, with rucaparib 20 µM, 100% = cells with rucaparib alone",99.8% (active)
same,viability,"[9]; at 0.00122 µM, OCI-P5x cells, without rucaparib",104% (inactive)
same,viability,"[9]; at 0.00488 µM, OCI-C5x cells, with rucaparib 10 µM, 100% = cells with rucaparib alone",116% (inactive)
same,viability,"[9]; at 0.00488 µM, OCI-C5x cells, without rucaparib",121% (inactive)
same,viability,"[9]; at 0.00488 µM, OCI-P5x cells, with rucaparib 20 µM, 100% = cells with rucaparib alone",98.3% (active)
same,viability,"[9]; at 0.00488 µM, OCI-P5x cells, without rucaparib",98.5% (active)
same,viability,"[9]; at 0.0195 µM, OCI-C5x cells, with rucaparib 10 µM, 100% = cells with rucaparib alone",112% (inactive)
same,viability,"[9]; at 0.0195 µM, OCI-C5x cells, without rucaparib",119% (inactive)
same,viability,"[9]; at 0.0195 µM, OCI-P5x cells, with rucaparib 20 µM, 100% = cells with rucaparib alone",102% (inactive)
same,viability,"[9]; at 0.0195 µM, OCI-P5x cells, without rucaparib",103% (inactive)
same,viability,"[9]; at 0.0781 µM, OCI-C5x cells, with rucaparib 10 µM, 100% = cells with rucaparib alone",122% (inactive)
same,viability,"[9]; at 0.0781 µM, OCI-C5x cells, without rucaparib",132% (inactive)
same,viability,"[9]; at 0.0781 µM, OCI-P5x cells, with rucaparib 20 µM, 100% = cells with rucaparib alone",93.1% (active)
same,viability,"[9]; at 0.0781 µM, OCI-P5x cells, without rucaparib",100% (inactive)
same,viability,"[9]; at 0.313 µM, OCI-C5x cells, with rucaparib 10 µM, 100% = cells with rucaparib alone",174% (inactive)
same,viability,"[9]; at 0.313 µM, OCI-C5x cells, without rucaparib",152% (inactive)
same,viability,"[9]; at 0.313 µM, OCI-P5x cells, with rucaparib 20 µM, 100% = cells with rucaparib alone",103% (inactive)
same,viability,"[9]; at 0.313 µM, OCI-P5x cells, without rucaparib",103% (inactive)
same,viability,"[9]; at 1.25 µM, OCI-C5x cells, with rucaparib 10 µM, 100% = cells with rucaparib alone",178% (inactive)
same,viability,"[9]; at 1.25 µM, OCI-C5x cells, without rucaparib",174% (inactive)
same,viability,"[9]; at 1.25 µM, OCI-P5x cells, with rucaparib 20 µM, 100% = cells with rucaparib alone",97.9% (active)
same,viability,"[9]; at 1.25 µM, OCI-P5x cells, without rucaparib",88.3% (active)
same,viability,"[9]; at 5 µM, OCI-C5x cells, with rucaparib 10 µM, 100% = cells with rucaparib alone",176% (inactive)
same,viability,"[9]; at 5 µM, OCI-C5x cells, without rucaparib",196% (inactive)
same,viability,"[9]; at 5 µM, OCI-P5x cells, with rucaparib 20 µM, 100% = cells with rucaparib alone",92.9% (active)
same,viability,"[9]; at 5 µM, OCI-P5x cells, without rucaparib",90.5% (active)
